# In PubChem BioAssay:
# “And” between values parts separate entries of the source, which are not always exact repeats. Identical values can stand only once. For some assays here: Entries with a potency or affinity are not part of this list. The source made the active and inactive calls. Unless noted, no stated cut-off is given here; in the data, active means parasite load remaining mostly below about 12% (no sharp cut-off); inactive means mostly above about 10%.
# Assays:
# [1] = blockers of polyQ-driven CASP3 activation – cell-based (AID 1583); conditions: polyglutamine-induced caspase-3 activation, cell assay; stronger effect = higher value;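 tested at 10 µM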
# [2] = yeast 75Q aggregation reduction – 75Q-TubU reporter (AID 1593); conditions: Yeast 75Q polyglutamine aggregation reporter
# [3] = restoration of touch response, mutant HTT neurons – whole organism, C. elegans mechanosensory neurons, N-terminal huntingtin (AID 1599); conditions: C. elegans polyQ-huntingtin mechanosensory neurons, stronger effect = higher value
# [4] = blockers of cytochrome c efflux from mitochondria – biochemical, purified mitochondria (AID 1603); conditions: stronger effect = lower value;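 further: mouse liver mitochondria challenged with calcium chloride; signal normalized to the plate average as 100%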
# [5] = polyglutamine aggregate formation blockers (AID 1604); conditions: polyglutamine-induced protein aggregation inhibition assay; stronger effect = higher value; tested at 2.5 µM
# [6] = glutamate transport activators, MN-1 cells, MN-1 cell line (AID 1612); conditions: MN-1 motor neuron cells, stronger effect = higher value;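 further: tested at 1 µM final; 0% = mean of DMSO vehicle wells on each plate; positive means more glutamate uptake than control and negative means less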
# [7] = GFP-Q80 aggregate reduction, neuronal-like cells, cell-based, NGF-treated PC12, GFPQ80 (AID 1614); conditions: PC12 NGF-treated GFP-polyQ80 inclusion reduction;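 further: lower means fewer inclusions and 0 means no inclusions at all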
# [8] = 75Q-TubH aggregate inhibition, S. cerevisiae, yeast (AID 1616); conditions: S. cerevisiae 75Q-TubH polyglutamine aggregation suppression; stronger effect = higher value
# [9] = compounds altering circadian rhythm period length – cell-based, LOPAC library, luminescence reporter (AID 2774; call rule not given here;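 further: values are relative to mean of DMSO wells on each plate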); conditions: circadian reporter cells, at 7 µM, actives lie on both sides
# [10] = test system: Hepatitis C virus NS3 helicase; experiment: blockers of NS3h binding to ssDNA – biochemical, fluorescence polarization, LOPAC1280 library, primary screen (AID 687035; in the data active means inhibition above about 37%); conditions: Purified HCV NS3 helicase, Cy5-dT15 ssDNA binding fluorescence polarization; stronger effect = higher value; concentration not given here
# [11] = compounds altering Cy5-DNA-NS3h complex signal – biochemical, LOPAC1280, artefact control for HCV NS3 helicase inhibitor project (AID 687037; call rule not given here); conditions: Cy5-DNA-NS3h complex fluorescence interference counterscreen
# [12] = molecular target: 6-phosphogluconate dehydrogenase, decarboxylating (Homo sapiens) (UniProt P52209); experiment: inhibition of human phosphogluconate dehydrogenase – biochemical, recombinant enzyme, NADPH absorbance, primary screen (AID 1159550;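 active means at least 20% inhibition of 6-phosphogluconate dehydrogenase activity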); conditions: recombinant 6PGD, NADPH absorbance 341 nm; at 10 µM; stronger effect = higher value
# 6-phosphogluconate dehydrogenase, decarboxylating (Homo sapiens), sequence (P52209 whole entry, looked up): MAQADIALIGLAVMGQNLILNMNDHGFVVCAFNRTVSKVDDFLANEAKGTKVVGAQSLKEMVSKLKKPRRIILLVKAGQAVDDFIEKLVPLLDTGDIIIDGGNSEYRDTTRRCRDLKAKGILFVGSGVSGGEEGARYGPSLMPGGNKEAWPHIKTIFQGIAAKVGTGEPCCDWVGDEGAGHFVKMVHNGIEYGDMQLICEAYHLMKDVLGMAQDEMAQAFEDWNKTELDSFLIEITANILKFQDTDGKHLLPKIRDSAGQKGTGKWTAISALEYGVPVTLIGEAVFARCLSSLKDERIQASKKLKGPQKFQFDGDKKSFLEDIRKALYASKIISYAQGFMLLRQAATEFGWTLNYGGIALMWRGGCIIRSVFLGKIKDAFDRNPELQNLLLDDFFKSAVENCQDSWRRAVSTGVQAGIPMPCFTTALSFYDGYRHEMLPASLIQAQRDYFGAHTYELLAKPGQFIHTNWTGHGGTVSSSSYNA
# [13] = EMT-state selective cytotoxicity in co-culture – imaging, PC-3E GFP, TEM4-18 mCherry, primary screen (AID 1345086;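 active means compounds killing one labelled cell type while sparing the other, by normalised counts and ratio limits, not self-fluorescent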;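 on all read-outs here: cells exposed to compound for 72 h before imaging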;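 on red/green cell ratio (normalised): normalised mesenchymal count divided by normalised epithelial count so high means epithelial killing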); conditions: PC-3E GFP / TEM4-18 mCherry co-culture, imaging cell counts, at 1 µM; for red/green cell ratio (normalised): actives lie on both sides, counts scaled to control wells, 1 = unselective
# [14] = viability loss with induced miR-34 in A549 – imaging, A549 dox-inducible miR-34, nuclei and caspase counts, primary screen (AID 1347080;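 active means compounds whose cell count with miR-34 switched on is under 0.7 times the count with it off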); conditions: A549 miR-34 inducible, Hoechst nuclei count, 48 h
# [15] = blockers of cellular phospholipid synthesis – cell-based, LOPAC library, screen 4, primary screen (AID 1347384; call rule not given here); conditions: animal cells, phospholipid biosynthesis inhibition screen; at 10 µM
# [16] = molecular target: Mitogen-activated protein kinase 7 (Homo sapiens) (UniProt Q13164); experiment: Gal4-ERK5 driven luciferase induction – cell-based, HTS, primary screen (AID 1508626;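 active means luciferase signal above three times the same-plate solvent-only control wells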;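 further: luciferase driven by Gal4-ERK5 fusion binding five Gal4 sites before minimal TATA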); conditions: HeLa Gal4-ERK5 transactivation, 18 h, at 5 µM, stronger effect = higher value
# Mitogen-activated protein kinase 7 (Homo sapiens), sequence (Q13164 whole entry, looked up, the tested form may be a part): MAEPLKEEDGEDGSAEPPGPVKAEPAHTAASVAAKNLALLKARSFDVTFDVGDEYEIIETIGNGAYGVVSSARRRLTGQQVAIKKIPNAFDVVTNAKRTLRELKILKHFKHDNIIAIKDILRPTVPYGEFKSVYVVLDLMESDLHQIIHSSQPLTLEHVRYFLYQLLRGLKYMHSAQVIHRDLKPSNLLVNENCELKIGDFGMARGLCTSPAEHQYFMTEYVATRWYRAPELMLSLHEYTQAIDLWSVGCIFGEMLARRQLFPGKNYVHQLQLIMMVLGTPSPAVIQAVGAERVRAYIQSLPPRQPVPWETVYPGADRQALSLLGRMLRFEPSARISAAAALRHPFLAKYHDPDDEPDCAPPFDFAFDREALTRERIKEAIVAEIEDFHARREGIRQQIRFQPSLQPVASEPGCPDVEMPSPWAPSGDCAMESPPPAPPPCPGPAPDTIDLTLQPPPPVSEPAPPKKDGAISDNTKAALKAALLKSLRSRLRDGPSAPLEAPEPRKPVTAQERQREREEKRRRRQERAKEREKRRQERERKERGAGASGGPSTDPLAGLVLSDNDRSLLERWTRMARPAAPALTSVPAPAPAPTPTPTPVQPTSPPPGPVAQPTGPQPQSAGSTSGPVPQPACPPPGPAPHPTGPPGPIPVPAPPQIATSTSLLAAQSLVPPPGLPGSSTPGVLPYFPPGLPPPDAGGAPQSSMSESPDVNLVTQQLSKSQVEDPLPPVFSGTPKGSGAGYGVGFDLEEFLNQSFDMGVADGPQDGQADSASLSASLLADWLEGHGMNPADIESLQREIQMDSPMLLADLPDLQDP
# [17] = galactose survival enhancers in mitochondrial complex I cybrids – cell-based, galactose medium, ATP luminescence, primary screen (AID 1645843;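 active means z-score of at least 1.8 in each of two replicates, scored against plate mean and spread of sample wells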;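 further: positive z means more ATP and so rescue of galactose-driven cybrid death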); conditions: complex I mutant cybrid cells, 72 h, stronger effect = higher value
# [18] = P. berghei load reduction in hepatocytes – cell-based, HepG2, luciferase luminescence, HepG2 viability, primary screen (AID 624349);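 further: 100% = mean of DMSO negative control wells on the same plate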; conditions: P. berghei liver stage in HepG2, luciferase luminescence, concentration not given here; parasite load remaining: stronger effect = lower value; viability: measured here: HepG2 viability without parasites
# [19] = MELAS cybrid and Rieske KO viability enhancers – cell-based, MELAS cybrids, Rieske KO mouse fibroblasts, CellTiter-Glo, primary screen (AID 1508586;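 active means mean z-score across replicates of 1.96 or higher in either the MELAS or the Rieske mutant cell line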;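 further: z relative to plate mean and SD of compound and empty wells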); conditions: low glucose
# [20] = measured here: epithelial PC-3E GFP cell survival
# [21] = measured here: mesenchymal TEM4-18 mCherry cell survival
# [22] = stronger effect = lower value, cell number ratio, induced over uninduced
# [23] = measured here: relative caspase fold change +Dox/-Dox
# [24] = measured here: total cells with miR-34 induction, stronger effect = lower value
# [25] = measured here: total cells without miR-34 induction
# [26] = MELAS cybrid survival, CellTiter-Glo 48 h, stronger effect = higher value
# [27] = Rieske KO mouse fibroblast survival, CellTiter-Glo 72 h
smiles,measurement,setting,value
Cn1c(=O)c2[nH]c(C3CCCC3)nc2n(C)c1=O,inhibition,[1],24.6%
same,score,[2],1.3
same,rescue above control,[3],12.7
same,cytochrome c release ratio,[4],0.91
same,inhibition of aggregation,[5],-13.7%
same,glutamate uptake change,[6],10.7%
same,inclusion score,[7],1.5
same,aggregation suppression score,[8],1.14
same,period change,[9],0.02 h (inactive)
same,inhibition,[10],-1% (inactive)
same,fluorescence ratio (interference),[11],1 (inactive)
same,inhibition,[12],-7.2% (inactive)
same,red/green cell ratio (normalised),[13],0.82 (inactive)
same,normalised cell number,[13]; [20],1.23
same,normalised cell number,[13]; [21],1.01
same,fold change,[14]; [22],0.947 (inactive)
same,fold change,[14]; [23],1.51
same,cell count,[14]; [24],9200
same,cell count,[14]; [25],9710
same,outcome,[15],inactive
same,luciferase signal,[16],44 AU (inactive)
same,z-score,[17],0.92 (inactive)
NC(=O)c1ccc[n+]([C@@H]2O[C@H](COP(=O)([O-])OP(=O)(O)OC[C@H]3O[C@@H](n4cnc5c(N)ncnc54)[C@H](O)[C@@H]3O)[C@@H](O)[C@H]2O)c1,inhibition,[1],7.61%
same,score,[2],1.51
same,rescue above control,[3],2.62
same,cytochrome c release ratio,[4],0.91
same,inhibition of aggregation,[5],63.6%
same,glutamate uptake change,[6],28.3%
same,inclusion score,[7],2
same,aggregation suppression score,[8],1.51
same,parasite load remaining,[18],87.2% (inactive) and 76.6% (inactive)
same,viability,[18],103% and 92.6%
same,inhibition,[12],10.6% (inactive)
same,red/green cell ratio (normalised),[13],0.97 (inactive)
same,normalised cell number,[13]; [20],1.17
same,normalised cell number,[13]; [21],1.14
same,fold change,[14]; [22],0.824 (inactive) and 0.891 (inactive)
same,fold change,[14]; [23],1.3 and 1.13
same,cell count,[14]; [24],8060 and 11500
same,cell count,[14]; [25],9780 and 12900
same,z-score,[19]; [26],-1.2 (inactive)
same,z-score,[19]; [27],0.344
same,luciferase signal,[16],72 AU (inactive)
N[C@@H](Cc1cc(I)c(Oc2ccc(O)c(I)c2)c(I)c1)C(=O)O,parasite load remaining,[18],78.5% (inactive) and 158% (inactive) and 41% (inactive)
same,viability,[18],96% and 73% and 101%
same,inhibition,[12],0.697% (inactive)
same,red/green cell ratio (normalised),[13],1.24 (inactive)
same,normalised cell number,[13]; [20],0.91
same,normalised cell number,[13]; [21],1.14
same,fold change,[14]; [22],0.925 (inactive) and 0.987 (inactive)
same,fold change,[14]; [23],0.994 and 1.44
same,cell count,[14]; [24],10000 and 11900
same,cell count,[14]; [25],10800 and 12100
same,z-score,[19]; [26],-0.576 (inactive)
same,z-score,[19]; [27],-1.73
same,luciferase signal,[16],80 AU (inactive)
CC(C(=O)O)c1ccc(N2Cc3ccccc3C2=O)cc1 (stereo unspecified),inhibition,[1],-2.1%
same,score,[2],0.89
same,rescue above control,[3],-4.46
same,cytochrome c release ratio,[4],1.17
same,inhibition of aggregation,[5],83.7%
same,glutamate uptake change,[6],-13.2%
same,inclusion score,[7],2.5
same,aggregation suppression score,[8],1.02
same,parasite load remaining,[18],132% (inactive) and 273% (inactive) and 101% (inactive)
same,viability,[18],95.7% and 78.1% and 95.5%
same,inhibition,[12],-13% (inactive)
same,red/green cell ratio (normalised),[13],1.39 (inactive)
same,normalised cell number,[13]; [20],0.94
same,normalised cell number,[13]; [21],1.31
same,fold change,[14]; [22],0.881 (inactive) and 0.915 (inactive)
same,fold change,[14]; [23],1.39 and 0.964
same,cell count,[14]; [24],9440 and 11300
same,cell count,[14]; [25],10700 and 12400
same,z-score,[19]; [26],0.44 (inactive)
same,z-score,[19]; [27],-0.221
same,luciferase signal,[16],68 AU (inactive)
NCCSSCCN,inhibition,[1],34.8%
same,score,[2],1.31
same,rescue above control,[3],-5.12
same,cytochrome c release ratio,[4],1.22
same,inhibition of aggregation,[5],47.1%
same,glutamate uptake change,[6],15.5%
same,inclusion score,[7],2
same,aggregation suppression score,[8],1.2
same,period change,[9],-0.055 h (inactive)
same,parasite load remaining,[18],165% (inactive)
same,viability,[18],85.4%
same,inhibition,[10],-2% (inactive)
same,fluorescence ratio (interference),[11],1 (inactive)
same,inhibition,[12],7.72% (inactive)
same,red/green cell ratio (normalised),[13],0.92 (inactive)
same,normalised cell number,[13]; [20],1.09
same,normalised cell number,[13]; [21],1.01
same,fold change,[14]; [22],1.02 (inactive)
same,fold change,[14]; [23],2.84
same,cell count,[14]; [24],10300
same,cell count,[14]; [25],10100
same,outcome,[15],inactive
same,luciferase signal,[16],76 AU (inactive)
same,z-score,[17],-0.04 (inactive)
